# Experimental data as given in PubChem BioAssay (NCATS).
# Several values for one entry are separate records, joined by “and”; a condition that tells them apart may be missing. Equal entries are not always repeated. A number with no mark means an inactive call. Results filed as inconclusive are left out. A call without a number means that no potency is given here. Activity calls are given as the source filed them. The call rests on the fitted dose curve; in most records, active means well fitted curve in the direction sought with a large enough effect; inconclusive means small, poorly fitted or top-dose-only effect, or another doubt; inactive means no such curve, though single readings can be large; an effect the other way counts as inactive or inconclusive.
# Assays:
# [1] = target: Glutathione peroxidase 1 (Homo sapiens) (UniProt P07203); assay: Primary qHTS Assay for Inhibitors of Recombinant Selenoprotein Glutathione Peroxidase 1 (GPX1) (AID 1845191); further: nearly all actives have a fitted effect of over 65% in size
# Chain of Glutathione peroxidase 1 (Homo sapiens) (P07203 whole entry, looked up): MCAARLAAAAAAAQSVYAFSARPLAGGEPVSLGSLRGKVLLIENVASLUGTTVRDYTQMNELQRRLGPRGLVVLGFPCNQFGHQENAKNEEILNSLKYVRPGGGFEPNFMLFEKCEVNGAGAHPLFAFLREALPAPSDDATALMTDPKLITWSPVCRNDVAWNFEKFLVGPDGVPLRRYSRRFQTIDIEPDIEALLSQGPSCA
# In short: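 GR-coupled assay: compounds preincubated 30 min at room temperature with GPX1, then reaction started with CHP; final 10 nM GPX1, 1 mM GSH, 0.5 mM CHP, 0.5 mM NADPH, 100 nM GR, 0.01% BSA, pH 7.5 Tris buffer. NADPH fluorescence (340/450 nm) read at 0 and 15 min.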
# [2] = target: Phospholipid hydroperoxide glutathione peroxidase GPX4 (Homo sapiens) (UniProt P36969); assay: Primary qHTS Assay for Inhibitors of Recombinant Selenoprotein Glutathione Peroxidase 4 (GPX4) (AID 1845192); further: nearly all actives have a fitted effect of over 65% in size; on activity change, negative = inhibition: series mostly up to about 50 µM
# Chain of Phospholipid hydroperoxide glutathione peroxidase GPX4 (Homo sapiens) (P36969 whole entry, looked up): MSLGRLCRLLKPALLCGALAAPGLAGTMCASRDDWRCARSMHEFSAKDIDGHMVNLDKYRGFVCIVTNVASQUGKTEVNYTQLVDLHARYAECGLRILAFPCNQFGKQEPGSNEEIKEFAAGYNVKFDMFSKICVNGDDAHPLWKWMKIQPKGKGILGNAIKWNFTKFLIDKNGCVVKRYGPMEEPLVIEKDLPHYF
# In short: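 GR-coupled assay: recombinant GPX4 preincubated 30 min with compound at room temperature; final 200 nM GPX4, 1 mM GSH, 0.5 mM cumene hydroperoxide, 0.5 mM NADPH, 100 nM GR, 0.01% BSA, pH 7.5 Tris. NADPH fluorescence (340/450 nm) read at 0 and 15 min.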
# [3] = target: Luciferin 4-monooxygenase (Photinus pyralis) (UniProt P08659); assay: Primary firefly luciferase (FLuc) qHTS assay for identification of artifact compounds. (AID 1845220); further: nearly all actives have a fitted effect of over 60% in size; on activity change, negative = inhibition: series mostly up to about 54 µM
# In short: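 Enzymatic FLuc inhibition assay: compounds pre-exposed to luciferin/ATP (10 uM each) for 15 min, then purified P. pyralis enzyme at 10 nM added. Read-out: luminescence at 5 min.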
# [4] = Primary fluorescence-based thiol-reactive (MSTI) qHTS assay for identification of artifact compounds. (AID 1845221); further: nearly all actives have a fitted effect of over 65% in size;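 on activity change, negative = thiol reactive: series mostly up to about 54 µM; thiol-reactive compounds lower the probe fluorescence signal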
# In short: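 A multi-concentration qHTS design tested compounds against 4 uM MSTI, pH 7.4 phosphate-buffered saline. Plates were protected from light for 1 h at room temperature before imaging fluorescence.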
# [5] = test system: Nanoluciferase (engineered Oplophorus gracilirostris luciferase); assay: Primary Nanoluciferase (NLuc) qHTS assay for identification of artifact compounds. (AID 1845222);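 on activity, negative = inhibition: NLuc secreted into diluted conditioned medium of S16 cells; series mostly up to about 54 µM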
# In short: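 S16 cell supernatant NLuc, 1:55; cpds qHTS; 15 min RT dark; Nano-Glo substrate 1:100, 5 min; luminescence; Hill fit of % inhibition.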
# [6] = Primary redox qHTS assay for identification of artifact compounds. (AID 1845223)
# In short: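 Amplex Red (25 uM) and HRP (250 mU/mL) in HBSS, with compounds for 15 min, then 250 uM DTT for 30 min, room temperature, dark. Fluorescence 525/598 nm read; normalized to DMSO and 10 uM DA3003; Hill fit.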
# Potency means the concentration at half of the fitted maximal effect.
Compound,Potency [1],Potency [2],Potency [3],Potency [4],Potency [5],Potency [6],"activity change, negative = inhibition [3]","activity change, negative = thiol reactive [4]","activity, negative = inhibition [5]",redox activity (% of DA3003) [6]
CC(=O)O[C@@H]1C[C@@]23C[C@@]24CC[C@H](O[C@@H]2OC[C@H](O)[C@H](O)[C@H]2O)C(C)(C)[C@@H]4CC[C@H]3[C@]2(C)[C@@H](O)C34O[C@H](C[C@@H](C)[C@@H]3[C@@]12C)[C@@H](C(C)(C)O)O4,inactive,inactive,inactive,inactive,inactive,inactive,–,–,–,–
C[C@@H]1CCCN1CCc1cc2cc(-c3ccc(C#N)cc3)ccc2o1,inactive,inactive,inactive,inactive,inactive,inactive,–,–,–,–
COc1cc(OC)c2c(=O)[nH]c(-c3cc(C)c(OCCO)c(C)c3)nc2c1,inactive,inactive,15.1 µM (active),inactive,inactive,inactive,–,–,–,–
CCC(C)CNCC(=O)N1CCc2sccc2C1COc1cccc(C)c1 (stereo not given),inactive,inactive,inactive,inactive,inactive,inactive,–,–,–,–
CC(C)=CCCC1(C)C2CCC1(C)C(O)C2 (stereo not given),inactive,inactive,inactive,29.9 µM (active),inactive,inactive,–,–,–,–
COc1ccc(Oc2c(Cl)cnn(-c3cc(C)cc(C)c3)c2=O)cc1,inactive,inactive,inactive,inactive,inactive,inactive,–,–,–,–
Oc1ccc(-c2cnc3ccc(NCc4ccco4)nn23)cc1,inactive,inactive,inactive,5.97 µM (active),inactive,inactive,–,–,–,–
CCC(CC)C(=O)OC12C(OC(=O)C(C)C)C(C)C3(O)C(C=C(CO)CC4(O)C(=O)C(C)=CC43)C1C2(C)C (stereo not given),inactive,inactive,inactive,inactive,inactive,inactive,–,–,–,–
O=C(N[C@@H]1CCCc2c1cnn2-c1ccc(F)cc1F)c1ccccn1,inactive,inactive,inactive,inactive,inactive,inactive,–,–,–,–
Cn1cc(-c2ccc(S(=O)(=O)n3ccc(/C=C/C(=O)Nc4ccccc4N)c3)cc2)cn1,inactive,inactive,inactive,inactive,inactive,inactive,–,–,–,–
O=C(O)C1=CO[C@@H](O[C@@H]2O[C@H](CO)[C@@H](O)[C@H](O)[C@H]2O)[C@@H]2C(CO)=CC[C@H]12,inactive,inactive,inactive,inactive,inactive,inactive,–,–,–,–
N#Cc1ccc(COC[C@H]2O[C@@H](n3c(NCc4ccc(Cl)c(Cl)c4)nc4c(N)ncnc43)[C@H](O)[C@@H]2O)cc1,inactive,inactive,inactive,inactive,inactive,inactive,–,–,–,–
O=C(Nc1ccc(Cl)cc1)c1ccccc1NCc1ccncc1,inactive,inactive,inactive,inactive,inactive,inactive,–,–,–,–
CC(=O)Nc1cccc(Nc2ncnc(N3CCC(OCc4ccc(OC(F)(F)F)cc4)CC3)n2)c1C,inactive,inactive,inactive,inactive,inactive,inactive,–,–,–,–
Cc1c(C(=O)Nc2ccc(N3CCC(N4CCOCC4)CC3)c(C#N)c2)cnn1-c1ccc(Cl)cc1,inactive,inactive,inactive,inactive,inactive,inactive,–,–,–,–
CN(C)CC#CCCC(=O)C(O)(c1ccccc1)C1CCC1 (stereo not given),inactive,inactive,inactive,inactive,inactive,inactive,–,–,–,–
CCCSc1nc(N[C@@H]2C[C@H]2c2ccc(F)c(F)c2)c2nnn([C@@H]3C[C@H](OCCO)[C@@H](O)[C@H]3O)c2n1,inactive,inactive,inactive,inactive,inactive,inactive,–,–,–,–
CCn1nc(C2CCN(C(=O)CCO)CC2)nc1-c1cnc(N)c(-c2nnc(C(C)(C)C)o2)n1,20.2 µM (active) and 20.5 µM (active),14.3 µM (active),inactive,inactive,inactive,inactive,–,–,–,–
CN(C)CCN(Cc1ccc(-c2ccc(CNCCc3ccccc3)cc2)cc1)C(=O)CCC1CCCC1,inactive,inactive,inactive,inactive,inactive,inactive,–,–,–,–
CCc1cnc(N2CCC(c3nc(COc4ccc(-n5cnnn5)cc4)cs3)CC2)nc1,inactive,inactive,inactive,inactive,inactive,inactive,–,–,–,–
COC1C(O)C(OC2CCC3(C)C(CCC45CCC6C7(COC(=O)C7)OC4(O)C6(C)CCC35)C2)OC(C)C1OC1OC(CO)C(OC2OC(CO)C(O)C(O)C2O)C(O)C1O (stereo not given),inactive,inactive,–,–,–,–,0.42% [at 11.6 µM],19.5% [at 11.5 µM],4.19% [at 11.6 µM],3.19% [at 11.5 µM]
O=C(NCCCCCCCCNC(=O)C(Cl)Cl)C(Cl)Cl,inactive,inactive,inactive,inactive,inactive,inactive,–,–,–,–
CC(=O)O[C@H]1CC2C(COC(=O)CC(C)C)=CO[C@@H](OC(=O)CC(C)C)C2[C@]12CO2 (stereo not given in full),inactive,inactive,inactive,inactive,inactive,inactive,–,–,–,–
CC1=CC2/C=C(\C)CCC3OC(C)(C)OC3CCC(=O)C23C(=O)NC(CC(C)C)C3C1C (stereo not given),inactive,inactive,inactive,inactive,inactive,inactive,–,–,–,–
C=C1CC(=O)C2OC2(C)CC2OC(=O)C(=C)C2C(O)C1OC(=O)/C(C)=C\C (stereo not given),inactive,inactive,inactive,inactive,inactive,inactive,–,–,–,–

Compound,Potency [1],Potency [2],Potency [3],Potency [4],Potency [5],Potency [6],"activity change, negative = inhibition [3]","activity change, negative = thiol reactive [4]","activity, negative = inhibition [5]",redox activity (% of DA3003) [6]
CNc1cc2[nH]c(=O)n(-c3ccc(NC(=O)NS(=O)(=O)c4ccc(Cl)s4)cc3)c(=O)c2cc1F,inactive,inactive,inactive,inactive,inactive,inactive,–,–,–,–
Cn1nc(-c2ccc(C(F)(F)F)cc2)nc2c(=O)n(C)c(=O)nc1-2,25.5 µM (active),22.7 µM (active),6.01 µM (active),2.67 µM (active),3.01 µM (active),0.15 µM (active),–,–,–,–
O=C(COc1ccc2ccccc2c1Br)Nc1cccnc1,inactive,inactive,6.01 µM (active),inactive,inactive,inactive,–,–,–,–
COc1ccccc1N1CCN(CC(C(=O)NC(C)(C)C)c2ccccc2)CC1 (stereo not given),inactive,inactive,inactive,inactive,inactive,inactive,–,–,–,–
CC(C)(C)[C@H](NC(=O)c1ccc(N)c(Cl)c1)C(=O)N1CCC[C@H]1C(=O)N[C@H](C#N)CC(=O)O,inactive,inactive,inactive,inactive,inactive,inactive,–,–,–,–
c1cc(NCCc2c[nH]c3ccccc23)cc(Nc2ccncc2)c1,inactive,inactive,inactive,2.67 µM (active),inactive,inactive,–,–,–,–
COC(=O)CC[C@@H](C)C1CCC2C3CCC4C[C@H](OC(C)=O)CCC4(C)C3C[C@H](O)C21C (stereo not given in full),inactive,inactive,inactive,inactive,inactive,inactive,–,–,–,–
O=C(Nc1ccc2[nH]c(=O)oc2c1)C(=O)N1CCC(Cc2ccc(F)cc2)CC1,inactive,inactive,inactive,inactive,inactive,inactive,–,–,–,–
COc1cc(C[C@H]2C(=O)OC[C@@H]2Cc2ccc(OC)c(OC)c2)ccc1O,inactive,inactive,inactive,inactive,inactive,inactive,–,–,–,–
Cc1cc(C)c(-n2cc(C)c3c(Cl)nc(C)nc32)c(C)c1,inactive,inactive,inactive,inactive,inactive,inactive,–,–,–,–
O=C(Nc1ccnc(NC(=O)C2CC2)c1)c1c(Cl)cccc1Cl,inactive,inactive,inactive,inactive,inactive,inactive,–,–,–,–
O=C(Nc1cc(C(F)(F)F)cc(C(F)(F)F)c1)c1cnc(Cl)nc1C(F)(F)F,inactive,inactive,inactive,inactive,inactive,inactive,–,–,–,–
Fc1ccc(-c2cncc(CN3CCN(c4cccc5c4OCCO5)CC3)c2)cc1,inactive,inactive,inactive,inactive,inactive,inactive,–,–,–,–
C=C[C@H](/C=C\c1ccc(O)cc1)c1ccc(O)cc1,inactive,inactive,inactive,inactive,inactive,inactive,–,–,–,–
CC(C)CCNc1ncccc1C(=O)N1CCN(Cc2ccccc2)CC1,inactive,inactive,inactive,inactive,inactive,inactive,–,–,–,–
Nc1ncnc2c1nc(Cl)n2C1OC2COP(=O)(O)OC2C1O (stereo not given),inactive,inactive,inactive,inactive,inactive,inactive,–,–,–,–
C=C1CCN([C@H](C)[C@](O)(Cn2cncn2)c2ccc(F)cc2F)CC1,inactive,inactive,inactive,inactive,inactive,inactive,–,–,–,–
CCCCNc1ncc(C(=O)NCc2ccc(-n3ccnc3)cc2)c(NC2CCC(O)CC2)n1 (stereo not given),inactive,inactive,inactive,inactive,inactive,inactive,–,–,–,–
C1=C/COCc2cc(ccc2OCCN2CCCC2)Nc2nccc(n2)-c2cccc(c2)COC/1,inactive,inactive,inactive,inactive,inactive,inactive,–,–,–,–
Cc1nc2ccc(-n3ncc(C(=O)c4cc5ccccc5[nH]4)c3N)cc2[nH]1,inactive,inactive,3.38 µM (active),inactive,inactive,inactive,–,–,–,–
COc1cc(N2CCC(N)CC2)ccc1Nc1ncc(Cl)c(-c2c[nH]c3ccccc23)n1,inactive,inactive,inactive,1.89 µM (active),inactive,inactive,–,–,–,–
CC(C)CCNC(=O)[C@H](CC(C)C)NC(=O)[C@H]1O[C@@H]1C(=O)O,inactive,inactive,inactive,inactive,inactive,inactive,–,–,–,–
CCS(=O)c1nc(-c2cccc(OCc3ccccc3)c2)cc(C(F)(F)F)n1 (stereo not given),inactive,inactive,inactive,inactive,inactive,inactive,–,–,–,–
Cn1ncc(Cl)c1-c1cc(C(=O)N[C@H](CN)Cc2cccc(F)c2)sc1Cl,inactive,inactive,inactive,inactive,inactive,inactive,–,–,–,–
CCCCOC(=O)NS(=O)(=O)c1sc(CC(C)C)cc1-c1ccc(Cn2ccnc2)cc1,inactive,inactive,inactive,inactive,inactive,inactive,–,–,–,–
